Reference: PubChem BioAssay (NCI)
The panel holds about 83,000 compounds, 20% with a hit somewhere; the sample as a whole holds those more often.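 Single-concentration screen, 48 h exposure, 96-well plates. Endpoint: percent growth. Below 10 = active.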 A number with no mark means an inactive call. Activity calls are given as the source filed them.

How the values were obtained:
Assay in all cases: NCI-60 one-dose screen, 48 h (100 = growth as untreated, 0 = no growth, -100 = all killed)
[1] = test system: NCI-H522 lung; conditions: 10 µM unless noted
[2] = test system: COLO 205 colon; conditions: 10 µM
[3] = test system: K-562 leukemia; conditions: 10 µM unless noted
[4] = test system: MALME-3M melanoma; conditions: 10 µM unless noted
[5] = test system: U251 CNS; conditions: 10 µM unless noted
[6] = test system: CCRF-CEM leukemia; conditions: 10 µM unless noted
[7] = test system: SR leukemia; conditions: 10 µM
[8] = test system: RPMI-8226 leukemia; conditions: 10 µM unless noted
[9] = test system: OVCAR-4 ovarian; conditions: 10 µM unless noted
[10] = test system: SK-OV-3 ovarian; conditions: 10 µM unless noted
[11] = test system: OVCAR-3 ovarian; conditions: 10 µM unless noted
[12] = test system: T-47D breast; conditions: 10 µM unless noted
[13] = test system: BT-549 breast; conditions: 10 µM
[14] = test system: MCF7 breast; conditions: 10 µM unless noted
[15] = test system: HCC-2998 colon; conditions: 10 µM unless noted
[16] = test system: EKVX NSCLC; conditions: 10 µM unless noted
[17] = test system: TK-10 renal; conditions: 10 µM unless noted
[18] = test system: SNB-19 CNS; conditions: 10 µM unless noted

SMILES | growth [1] | growth [2] | growth [3] | growth [4] | growth [5] | growth [6] | growth [7] | growth [8] | growth [9] | growth [10] | growth [11] | growth [12] | growth [13] | growth [14] | growth [15] | growth [16] | growth [17] | growth [18]
Cc1ccc(N)cc1[As]=[As]c1cc(N)ccc1C (stereo not drawn) | -88.2% (active) | -69.3% (active) | -5.72% (active) | -90.7% (active) | -98.7% (active) | -38% (active) | -43.7% (active) | -40.2% (active) | -83.1% (active) | 75.3% | -92.6% (active) | -41.9% (active) | -93.6% (active) | -74.9% (active) | -73.8% (active) |  |  | 
CC[C@H](C)[C@H](NC(=O)Nc1ccccc1)C(=O)N(C)[C@H](C[C@@H](OC(C)=O)c1nc(C(=O)N[C@@H](Cc2ccccc2)C[C@H](C)C(=O)OC)cs1)C(C)C | -44.6% (active) | -51.8% (active) | 15.7% | 41.4% | 7.23% (active) | 9.52% (active) | 11.2% |  | 31.5% | 25.4% | -40.4% (active) | 61.6% | 2.56% (active) |  | 18.7% | 33.2% |  | 
CC(=O)O[C@H]1CC[C@H]2[C@@H]3CC[C@H]4CC=C(C)C[C@]4(C)[C@H]3CC[C@]12C | 92.4% | 110% |  | 106% | 110% | 108% |  | 109% | 104% |  | 102% | 92.1% | 107% | 100% | 111% | 116% | 108% | 
O=C1NC(=S)NC(=O)C1=Cc1ccccc1 | 117% | 103% |  | 132% | 103% |  |  | 130% | 114% |  | 121% | 93.4% |  | 93.2% | 106% | 111% | 182% | 107%
Cc1ccc(C[As+](c2ccccc2)(c2ccccc2)c2ccccc2)cc1 | -22% (active) | -55.7% (active) | 9.47% (active) | 25% |  | 16.3% |  |  | 23.6% | -4.76% (active) | 13.9% | -3.86% (active) | -4.76% (active) | 9.14% (active) | 16.2% |  |  | 17.2%
CC1(C)CC2(CC(C)(C)c3cc(O)c(O)cc32)c2cc(O)c(O)cc21 | 37.4% | 102% |  | 101% | 92.3% | 84.5% | 70.3% | 103% | 82% | 97.1% | 88.9% | 104% |  | 94.5% | 102% | 95.1% | 117% | 104%
CC1(C)N=C(N)N=C(N)N1c1cccc(C(=O)Nc2cccc(S(=O)(=O)F)c2)c1 | 99.8% | 120% | 118% | 88.9% | 99.8% | 97.5% | 104% | 95.5% | 100% | 117% | 112% |  |  | 95.5% | 98.5% |  | 108% | 97.3%
CC(=O)C1C(=O)N(C)C(=O)N(C)C1=O | 105% | 114% | 108% | 114% | 96.1% | 97.2% | 96.5% | 99.7% | 105% |  | 112% | 106% | 106% | 99.7% | 112% |  | 109% | 110%
CC1COC(=O)C1 (stereo not drawn) | 99.4% | 102% |  | 98.2% |  | 95.4% |  |  | 109% | 96.1% | 107% | 95.5% | 102% |  | 98.6% |  | 100% | 105%
CN1CC2CCC(C1)C2=O | 92.1% | 106% | 93.1% | 79.2% | 101% | 94.4% | 82.7% | 98.9% | 103% | 91.8% | 106% |  | 88.8% | 102% |  |  | 93% | 105%
CCCCn1cc(C(=O)/C(C#N)=C/c2cc3ccccc3nc2Cl)c2cc(OC)ccc21 | 99.6% | 104% | 47.5% | 88.6% | 83.2% | 33.4% | -12% (active) |  | 95.5% | 94.5% | 78.6% | 80.4% | 91.7% | 72% | 96.8% | 93.9% | 101% | 
C1CNC2CCCC2C1 (stereo not drawn) | 91.7% | 102% | 112% | 99.4% | 105% | 106% |  |  | 102% | 108% | 107% | 108% | 102% | 99.7% | 107% |  |  | 111%
CCC(CO)NC1CCCCC1 (stereo not drawn) | 68.1% | 43.2% | 16.6% | 86.1% |  |  | 1.74% (active) |  | 89% | 102% | 100% |  |  | 63.4% | 86.4% | 90% | 70.8% | 88.3%
O=C1NC(=O)C(CN2C(=O)C3(c4ccccc42)[C@H](Cl)C(=O)N3c2ccccc2)C(=O)N1 (stereo partly drawn) | 51.4% | 102% | 65.5% | 95.4% | 72.6% | 54.4% | 15.2% | 63.1% | 97.6% | 83.1% |  |  |  | 18.4% | 83.9% | 79.3% | 121% | 88.6%
CCCCN(CCCC)CC(O)c1ccccc1 (stereo not drawn) | 112% | 134% | 103% |  | 100% | 99.8% | 102% | 113% | 95.4% | 111% | 108% | 127% | 124% | 105% | 102% | 96.7% |  | 106%
CC(C)Nc1ccc(Nc2ccccc2)cc1 | 40.8% | 43.6% | 24.6% | 43% | 12.5% | 38.3% |  | 11.5% | 28.3% | 27.7% | 7.43% (active) | 42.9% | 22.8% | 32% | 49.6% | 29.4% | 45.2% | 
CN1C(=O)NC(=O)C(N=Nc2ccc(Cl)cc2)C1=O (stereo not drawn) | 81.3% | 137% | 54.7% | 134% |  | 106% | 100% | 96.1% |  | 120% | 105% |  | 80.3% | 93% | 90.6% | 96.3% | 101% | 106%
CO[C@@H]1[C@H](OC(=O)NC(=O)CCl)CC[C@]2(CO2)[C@H]1[C@@]1(C)O[C@@H]1CC=C(C)C | 10.3% | 57.4% | 47.2% | 57.7% | 5.86% (active) | 31.8% | 21.5% | 45.4% | 47.8% | 93.7% | 71.8% | 64.6% | 61.2% | 26.9% | 80.9% | 91.7% | 92.6% | 48.6%
CC(C)(O)/C=C/C(=O)[C@](C)(O)[C@H]1[C@H](O)C[C@@]2(C)[C@@H]3CC=C4[C@@H](C=C(O)C(=O)C4(C)C)[C@]3(C)C(=O)C[C@]12C | -74.7% (active) | -52.3% (active) | -32.4% (active) | -66.5% (active) | -77.5% (active) | -29.1% (active) |  | -53.8% (active) | -45.9% (active) | 5.63% (active) | -28.9% (active) | -15.3% (active) | -60.1% (active) | 2.31% (active) |  | -10.9% (active) | -54.9% (active) | -53.1% (active)
COc1ccc(/C=C\c2cc(OC)c(OC)c(OC)c2)cc1N/C=C\C(=O)c1c[nH]c2ccccc12 | -9.96% (active) | -65.6% (active) | 13.7% | 57.8% | 15.5% | 5.7% (active) | 2.48% (active) |  |  | 12.9% | -9.54% (active) | 81.7% | 6.79% (active) | 14.7% | 21.4% |  | 60.1% | 38.6%
CCC(C)/C=C(C)/C=C/C(=O)c1c(O)c(-c2ccc(O)cc2)c[nH]c1=O (stereo not drawn) | 34.1% | 105% | 39.2% | 75% |  | 16.2% | 13% | 41.6% |  | 74.3% | 40.7% | 48.6% | 38.3% | 18.6% | 47.5% | 58% | 27.3% | 59%
